Measurements as given in the supplement of paper PMC3334620.
In all, about 33,000 sequences were measured (“E-score (-0.5 to 0.5)”: median about -0.0014, highest 2% from about 0.25 on). The sample holds the highest values, similar sequences and a random draw of the others, so the mix is not that of the screen.

Biological target: T1, Cad1 (UniProt P24813)
T1 sequence: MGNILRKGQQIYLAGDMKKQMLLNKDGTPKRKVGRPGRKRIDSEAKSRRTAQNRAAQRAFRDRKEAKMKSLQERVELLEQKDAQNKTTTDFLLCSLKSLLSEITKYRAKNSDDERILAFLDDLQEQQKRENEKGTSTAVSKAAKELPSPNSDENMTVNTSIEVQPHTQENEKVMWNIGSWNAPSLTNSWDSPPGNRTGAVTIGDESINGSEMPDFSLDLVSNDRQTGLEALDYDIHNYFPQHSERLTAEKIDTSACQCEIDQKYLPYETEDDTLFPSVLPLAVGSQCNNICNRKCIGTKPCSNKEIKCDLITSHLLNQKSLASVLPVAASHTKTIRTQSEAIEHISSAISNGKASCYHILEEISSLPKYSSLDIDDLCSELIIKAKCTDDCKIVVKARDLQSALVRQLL
Assay: PBM E-score (8-mer binding enrichment) (E-score (-0.5 to 0.5)); higher = stronger / more preferred TF binding
Conditions: protein concentration: 100 nM; construct: GST-full length
Protocol: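 Universal 'all 10-mer' protein binding microarrays (Agilent AMADID 015681) probed with GST-tagged S. cerevisiae TFs (full-length or DBD) made by in vitro transcription/translation (PURExpress), about 100-200 nM. Bound TF was detected with fluorescent anti-GST. Each ungapped 8-mer (which stands for itself and its reverse complement) is scored by the PBM enrichment score (E-score), a modified Wilcoxon-Mann-Whitney statistic from -0.5 to +0.5, computed with the Universal PBM Analysis Suite. Scale: above 0.35 generally sequence-specific binding.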

Row | Sequence | PBM E-score
1 | CTTTGTTC | 0.0827
2 | CGTGATTA | 0.303
3 | CAATTATG | 0.105
4 | CGTCAAAC | -0.0838
5 | CTCCATGA | 0.0675
6 | GACTACGA | -0.0382
7 | ATTAACAC | 0.275
8 | TTCAAAAA | -0.0855
9 | TCAACGAA | 0.0907
10 | GAATCTGC | 0.014
11 | CTGCTTAA | 0.0117
12 | ACACCCGA | 0.134
13 | TAGCGACA | 0.0174
14 | AGATCACA | -0.0498
15 | AAGTTGGG | -0.0322
16 | ACAGAAAC | 0.116
17 | CATTGGAA | 0.0544
18 | TCTAATCA | 0.181
19 | TGTAGTAA | 0.145
20 | GGCGTCCC | -0.213
21 | CAGCGCTC | 0.153
22 | CTACCTCA | -0.107

Row | Sequence | PBM E-score
23 | GCGGGATA | 0.0173
24 | AAATTACT | 0.314
25 | TGTCCGAA | 0.266
26 | ACGTAAGC | 0.287
27 | ACTATAGT | 0.293
28 | AAAGGACA | -0.0819
29 | AGACTCAG | 0.0244
30 | CCTCCATC | -0.237
31 | CTAAGCTA | 0.135
32 | CTTCACGC | 0.26
33 | GACACAGC | 0.0664
34 | ATTCCCTG | 0.117
35 | ACGGCATA | 0.16
36 | CAGAGGGC | -0.213
37 | GTAAATTA | -0.053
38 | GATATATA | 0.333
39 | AAATATTA | 0.298
40 | CGAGTGTA | -0.0885
41 | CCAGGCGC | -0.0648
42 | AGTAATTA | 0.283
43 | CTGTCGAC | -0.0383
44 | GGATATTA | 0.163

Row | Sequence | PBM E-score
45 | GCAACGAA | 0.275
46 | TGGCGCCA | 0.198
47 | AATTAGAC | 0.0936
48 | GTGACTAA | 0.37
49 | CCTAATAA | 0.0868
50 | CAAACAAG | 0.0295
51 | TGTACCAA | -0.0377
52 | TCCTCACA | -0.115
53 | GGACGTTA | 0.0449
54 | AAGTGCTA | -0.257
55 | TATCTTCA | -0.0564
56 | CTCAGCCC | -0.21
57 | GCTGATTA | 0.378
58 | GAACATAC | 0.0334
59 | CAACGCGA | 0.157
60 | GTTACAAA | 0.223
61 | ATACCATG | -0.0699
62 | GACTAATA | 0.372
63 | ATGCCGTC | -0.0686
64 | AGAAAGAA | 0.0147
65 | AATATTCT | 0.126
66 | AGATTTCC | 0.185

Row | Sequence | PBM E-score
67 | TAATATCA | 0.167
68 | CCCTTGGA | 0.00683
69 | TCTAAAAA | -0.0235
70 | ATAATAAA | 0.243
71 | GTATATAA | 0.182
72 | TATTAACA | 0.25
73 | CCCCTGCA | -0.246
74 | GAATGGTC | -0.0781
75 | ACTGACAC | -0.0887
76 | GCGCGCGC | 0.417
77 | AGTACACA | 0.0961
78 | CGTGCCAC | -0.091
79 | AGATACAG | 0.0445
80 | AAGTGTTA | 0.0352
81 | AATAAACT | 0.12
82 | AACGCGCT | 0.0463
83 | GCAAAAGA | -0.0108
84 | CCGATTGA | 0.144
85 | GGATGCAC | -0.0779
86 | ATTACGTA | 0.392
